What all share (parameters): scale not given: direction of the effect not stated beside the values
Assay [1] deals with Protein translocase subunit SecA (Escherichia coli (strain K12)) (UniProt P10408). In words: Assay to Identify E. coli SecA ATPase Inhibitors. The settings on record: 30 µM. It is filed as functional.
The target in assay [2] is T1, Ubiquitin-activating enzyme e1, putative (Leishmania donovani (strain BPK282A1)) (UniProt E9BSI1).
T1 sequence (whole entry): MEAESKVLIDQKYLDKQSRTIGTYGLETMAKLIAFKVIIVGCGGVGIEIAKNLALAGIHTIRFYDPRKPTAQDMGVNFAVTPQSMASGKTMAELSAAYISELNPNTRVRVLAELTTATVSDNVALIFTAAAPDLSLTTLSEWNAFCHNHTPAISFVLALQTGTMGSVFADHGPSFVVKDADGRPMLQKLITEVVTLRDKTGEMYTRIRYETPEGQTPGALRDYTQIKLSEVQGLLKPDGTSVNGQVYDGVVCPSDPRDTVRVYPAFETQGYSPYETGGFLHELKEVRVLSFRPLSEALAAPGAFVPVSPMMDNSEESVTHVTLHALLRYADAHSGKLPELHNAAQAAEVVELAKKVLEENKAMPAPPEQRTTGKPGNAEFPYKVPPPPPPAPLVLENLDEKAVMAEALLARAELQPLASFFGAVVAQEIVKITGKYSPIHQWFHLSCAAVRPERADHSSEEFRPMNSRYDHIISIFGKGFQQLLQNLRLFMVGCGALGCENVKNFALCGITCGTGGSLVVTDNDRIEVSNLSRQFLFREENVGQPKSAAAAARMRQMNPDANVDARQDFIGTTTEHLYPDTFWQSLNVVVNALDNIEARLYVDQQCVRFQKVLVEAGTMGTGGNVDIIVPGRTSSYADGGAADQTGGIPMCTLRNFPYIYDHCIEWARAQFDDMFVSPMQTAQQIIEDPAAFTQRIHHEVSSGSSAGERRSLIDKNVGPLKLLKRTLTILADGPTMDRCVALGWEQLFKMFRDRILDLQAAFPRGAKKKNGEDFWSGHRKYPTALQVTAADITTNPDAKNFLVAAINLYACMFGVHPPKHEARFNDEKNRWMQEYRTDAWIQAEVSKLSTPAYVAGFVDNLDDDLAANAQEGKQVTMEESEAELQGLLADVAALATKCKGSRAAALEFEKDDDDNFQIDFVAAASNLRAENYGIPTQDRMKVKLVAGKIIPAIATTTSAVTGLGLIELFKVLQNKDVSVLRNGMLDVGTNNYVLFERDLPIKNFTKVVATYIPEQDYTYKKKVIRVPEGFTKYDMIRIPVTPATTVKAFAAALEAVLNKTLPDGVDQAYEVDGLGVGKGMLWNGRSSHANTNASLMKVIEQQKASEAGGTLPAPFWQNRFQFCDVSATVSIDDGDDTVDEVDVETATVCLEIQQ
Description: Leishmania donovani Ubiquitin Activating Enzyme (LdE1). Format: functional. The settings on record: 30 µM.

Assay [3] concerns the target AMP-activated protein kinase, AMPK (Homo sapiens) (UniProt P54646+O43741+P54619+Q9UGJ0+Q9Y478+Q13131+Q9UGI9). In words: AMP-dependent Kinase enzyme assay. An in vitro enzyme assay that detects ADP turnover that is directly proportional to AMPK activity. This uses naive AMPK that is activated during the assay with MK-8722. It is filed as functional. The settings on record: 30 µM.

Assay [4] addresses Sialic acid-binding Ig-like lectin 9 (Homo sapiens) (UniProt Q9Y336). Description: Hs-Siglec9 ALPHAscreen SOP 20170721. The conditions noted are these: 10 µM. On the technique in general: Bead proximity is the source of the signal in Alpha formats.
The test system of another assay is Trypanosoma cruzi. In words: Trypanosoma cruzi phosphomannomutase and mannose-1-phosphate guanylyltransferase assay. The settings on record: 10 µM. Format: functional.
In assay [5] the target is T2, Arginase-2, mitochondrial (Homo sapiens) (UniProt P78540).
T2 sequence (whole entry): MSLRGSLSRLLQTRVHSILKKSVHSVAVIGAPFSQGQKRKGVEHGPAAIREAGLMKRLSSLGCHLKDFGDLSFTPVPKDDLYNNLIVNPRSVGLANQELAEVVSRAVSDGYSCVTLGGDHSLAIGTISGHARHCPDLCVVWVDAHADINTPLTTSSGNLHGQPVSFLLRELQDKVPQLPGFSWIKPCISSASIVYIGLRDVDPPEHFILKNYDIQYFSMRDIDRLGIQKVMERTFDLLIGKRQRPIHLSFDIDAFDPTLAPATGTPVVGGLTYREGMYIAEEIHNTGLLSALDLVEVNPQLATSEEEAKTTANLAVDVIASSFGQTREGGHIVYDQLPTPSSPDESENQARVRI
In words: in vitro enzyme assay to detect the production of urea directly proportional to the activity of Arginase II. Note: in the data most compounds retested in dose-response had high values. It is filed as functional. The conditions noted are these: 33.3 µM.

Assay [6] deals with T3, Proteasome subunit beta (Trypanosoma cruzi) (UniProt O96673).
T3 sequence (whole entry): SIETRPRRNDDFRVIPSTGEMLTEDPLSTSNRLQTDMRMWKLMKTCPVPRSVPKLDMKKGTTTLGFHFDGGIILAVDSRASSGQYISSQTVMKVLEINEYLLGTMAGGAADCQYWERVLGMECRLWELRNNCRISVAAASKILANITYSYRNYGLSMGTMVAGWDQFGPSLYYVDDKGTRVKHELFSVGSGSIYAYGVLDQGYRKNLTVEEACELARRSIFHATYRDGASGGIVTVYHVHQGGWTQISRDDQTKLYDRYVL
In words: Trypanosoma cruzi proteasome chymotrypsin-like activity (TcProtChymo) assay. Note: in the data most compounds retested in dose-response had high values. Format: functional. The settings on record: 9.37 µM.

Another assay is filed under the species Homo sapiens. Description: To identify inhibition of the IFN signalling (Jak-Stat) pathway via expression of an eGFP reporter gene under the control of an IFN-stimulated response element (ISRE) containing MxA promoter. Format: functional. The settings on record: 30 µM. (A reporter such as luciferase makes a cellular process visible.)
The target in assay [7] is T4, Tyrosyl-tRNA synthetase, putative (Trypanosoma cruzi (strain CL Brener)) (UniProt Q4DSP6).
T4 sequence (whole entry): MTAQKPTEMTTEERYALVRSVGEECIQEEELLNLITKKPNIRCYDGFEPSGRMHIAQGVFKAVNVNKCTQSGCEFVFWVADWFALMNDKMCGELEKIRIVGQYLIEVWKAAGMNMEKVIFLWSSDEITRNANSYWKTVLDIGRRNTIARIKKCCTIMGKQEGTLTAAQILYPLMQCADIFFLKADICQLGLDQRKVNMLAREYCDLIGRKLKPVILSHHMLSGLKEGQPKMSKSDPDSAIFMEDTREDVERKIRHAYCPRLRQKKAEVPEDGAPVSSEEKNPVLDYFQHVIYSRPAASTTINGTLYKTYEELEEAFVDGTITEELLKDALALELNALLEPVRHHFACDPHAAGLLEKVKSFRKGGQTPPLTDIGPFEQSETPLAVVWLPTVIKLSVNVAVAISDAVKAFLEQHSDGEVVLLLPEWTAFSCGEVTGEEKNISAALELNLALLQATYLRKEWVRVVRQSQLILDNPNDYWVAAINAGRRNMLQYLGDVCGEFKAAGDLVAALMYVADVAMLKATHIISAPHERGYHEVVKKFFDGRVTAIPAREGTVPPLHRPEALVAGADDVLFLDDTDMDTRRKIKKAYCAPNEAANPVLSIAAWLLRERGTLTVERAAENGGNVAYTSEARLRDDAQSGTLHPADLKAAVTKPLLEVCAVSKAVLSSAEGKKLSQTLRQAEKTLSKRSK
In words: Trypanosoma cruzi tyrosyl tRNA synthetase (TcYRS) _High Tyrosine SOP. Note: in the data most compounds retested in dose-response had high values. Format: functional. The settings on record: 30 µM.

Assay [8] deals with T4, Tyrosyl-tRNA synthetase, putative (Trypanosoma cruzi (strain CL Brener)). In words: Trypanosoma cruzi tyrosyl tRNA synthetase (TcYRS) SOP. Format: functional. The settings on record: 30 µM.
Assay [9] concerns the target Chromo domain-containing protein 1 (Saccharomyces cerevisiae (strain ATCC 204508 / S288c) (Baker's yeast)) (UniProt P32657). In words: ScCHD-1 Enzyme Inhibition Assay. Note: in the data most compounds retested in dose-response had high values. The conditions noted are these: 30 µM. Format: functional.

SMILES strings stand for the structures. For some assays here: Potency and affinity values are given separately.

Sequence of Chromo domain-containing protein 1 (Saccharomyces cerevisiae (strain ATCC 204508 / S288c) (Baker's yeast)) (P32657 whole entry, the tested form may be a part): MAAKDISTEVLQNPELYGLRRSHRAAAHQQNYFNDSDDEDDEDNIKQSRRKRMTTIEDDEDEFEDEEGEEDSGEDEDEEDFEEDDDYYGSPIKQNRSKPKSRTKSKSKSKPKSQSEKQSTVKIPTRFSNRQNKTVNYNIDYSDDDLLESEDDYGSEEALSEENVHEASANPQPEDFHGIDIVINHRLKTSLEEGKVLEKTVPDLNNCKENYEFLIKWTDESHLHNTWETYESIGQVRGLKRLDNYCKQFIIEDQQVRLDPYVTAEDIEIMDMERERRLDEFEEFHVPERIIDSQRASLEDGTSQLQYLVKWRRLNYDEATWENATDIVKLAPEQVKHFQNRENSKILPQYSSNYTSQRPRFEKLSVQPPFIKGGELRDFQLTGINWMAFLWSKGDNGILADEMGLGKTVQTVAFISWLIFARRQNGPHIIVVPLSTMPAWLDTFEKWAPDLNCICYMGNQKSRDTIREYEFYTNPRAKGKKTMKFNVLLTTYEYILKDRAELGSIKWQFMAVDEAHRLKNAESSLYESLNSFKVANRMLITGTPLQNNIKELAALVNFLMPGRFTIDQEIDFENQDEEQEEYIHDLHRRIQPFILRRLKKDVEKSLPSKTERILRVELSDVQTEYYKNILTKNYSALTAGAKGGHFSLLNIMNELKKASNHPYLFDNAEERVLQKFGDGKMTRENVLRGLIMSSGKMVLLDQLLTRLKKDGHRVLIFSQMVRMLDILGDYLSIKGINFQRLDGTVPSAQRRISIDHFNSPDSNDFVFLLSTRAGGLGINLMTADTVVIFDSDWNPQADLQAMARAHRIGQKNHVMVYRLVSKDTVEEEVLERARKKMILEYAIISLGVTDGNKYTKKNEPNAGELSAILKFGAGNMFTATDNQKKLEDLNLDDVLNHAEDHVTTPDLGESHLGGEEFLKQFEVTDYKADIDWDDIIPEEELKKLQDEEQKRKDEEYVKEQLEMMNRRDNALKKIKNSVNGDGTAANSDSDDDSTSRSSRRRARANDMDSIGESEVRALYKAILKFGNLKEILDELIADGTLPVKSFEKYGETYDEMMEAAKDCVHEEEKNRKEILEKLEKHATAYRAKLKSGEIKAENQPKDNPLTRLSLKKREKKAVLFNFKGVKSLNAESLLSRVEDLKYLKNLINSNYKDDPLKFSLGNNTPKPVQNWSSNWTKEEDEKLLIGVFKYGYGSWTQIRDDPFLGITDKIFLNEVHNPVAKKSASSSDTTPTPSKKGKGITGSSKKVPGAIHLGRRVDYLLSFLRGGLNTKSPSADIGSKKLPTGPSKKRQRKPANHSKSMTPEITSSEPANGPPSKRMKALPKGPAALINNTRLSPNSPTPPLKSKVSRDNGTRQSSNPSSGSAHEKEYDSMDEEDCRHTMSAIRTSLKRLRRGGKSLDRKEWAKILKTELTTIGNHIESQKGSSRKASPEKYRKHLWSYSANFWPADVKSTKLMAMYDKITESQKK
Sequence of Sialic acid-binding Ig-like lectin 9 (Homo sapiens) (Q9Y336 whole entry): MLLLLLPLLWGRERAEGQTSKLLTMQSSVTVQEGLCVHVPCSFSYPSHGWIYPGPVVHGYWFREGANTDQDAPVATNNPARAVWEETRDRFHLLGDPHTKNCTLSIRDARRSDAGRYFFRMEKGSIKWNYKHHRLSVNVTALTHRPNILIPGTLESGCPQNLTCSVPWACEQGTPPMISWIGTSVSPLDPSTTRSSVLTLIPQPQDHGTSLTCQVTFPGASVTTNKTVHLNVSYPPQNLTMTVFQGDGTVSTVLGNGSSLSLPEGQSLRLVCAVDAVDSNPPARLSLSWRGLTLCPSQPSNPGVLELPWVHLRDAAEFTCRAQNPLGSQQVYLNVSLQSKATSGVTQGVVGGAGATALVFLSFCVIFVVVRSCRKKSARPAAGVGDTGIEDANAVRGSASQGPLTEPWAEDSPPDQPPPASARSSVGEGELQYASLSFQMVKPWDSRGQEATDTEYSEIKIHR
Sequence of Protein translocase subunit SecA (Escherichia coli (strain K12)) (P10408 whole entry): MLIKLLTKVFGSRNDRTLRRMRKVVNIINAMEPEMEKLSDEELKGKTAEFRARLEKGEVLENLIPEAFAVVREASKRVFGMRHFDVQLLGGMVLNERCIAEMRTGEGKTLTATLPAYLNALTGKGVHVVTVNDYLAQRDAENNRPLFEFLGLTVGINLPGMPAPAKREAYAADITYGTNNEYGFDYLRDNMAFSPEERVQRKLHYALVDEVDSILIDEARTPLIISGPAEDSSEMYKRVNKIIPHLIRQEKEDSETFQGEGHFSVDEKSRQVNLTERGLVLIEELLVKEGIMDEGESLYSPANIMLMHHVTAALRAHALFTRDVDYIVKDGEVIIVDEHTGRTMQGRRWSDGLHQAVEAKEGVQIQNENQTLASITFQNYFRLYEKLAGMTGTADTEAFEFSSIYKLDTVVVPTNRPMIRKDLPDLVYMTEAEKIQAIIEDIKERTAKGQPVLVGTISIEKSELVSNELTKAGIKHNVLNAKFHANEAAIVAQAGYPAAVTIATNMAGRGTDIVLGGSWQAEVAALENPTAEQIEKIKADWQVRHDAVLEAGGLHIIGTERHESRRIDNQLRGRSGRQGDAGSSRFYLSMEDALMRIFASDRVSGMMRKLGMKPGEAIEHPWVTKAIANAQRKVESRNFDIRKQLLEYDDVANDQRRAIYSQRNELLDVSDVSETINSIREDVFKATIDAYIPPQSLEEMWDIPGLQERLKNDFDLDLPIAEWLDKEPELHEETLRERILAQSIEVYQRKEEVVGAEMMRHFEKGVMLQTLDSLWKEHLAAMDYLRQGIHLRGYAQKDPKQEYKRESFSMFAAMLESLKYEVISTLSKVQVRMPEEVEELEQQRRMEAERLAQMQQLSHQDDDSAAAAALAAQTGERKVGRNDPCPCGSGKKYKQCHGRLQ

As to `Cc1nc2c(c(C)c1CC(=O)Nc1ccc(Cl)cc1)c(=O)[nH]n2C`, the Percent Effect in assay [1] was -8.55%; in assay [2] it was 10.7%; in [3], -2.37%; in [4], 20.4%; in the assay with Trypanosoma cruzi, 5.36%; in assay [5], 6.77%. For the same compound, the Percent Effect was found to be 6.97% in assay [6]; 11.7% in the assay listed under Homo sapiens; 3.83% in assay [7]; 13.6% in assay [8]; 3.39% in assay [9].
Regarding `O=C(c1cc(F)ccc1F)C1CCN(C(=O)c2ccccn2)CC1`, the Percent Effect is -3.32% in [1]; 13% in assay [2]; 3.21% in assay [3]; -2.77% in assay [4]; 1.27% in the assay with Trypanosoma cruzi; 3.58% in assay [5]. Moreover, the Percent Effect in assay [6] is 17.1%; in the assay filed under Homo sapiens, 21.7%; in assay [7], 7.62%; in assay [8] it was 23.5%; in [9], -13.2%.
For the compound `CC(NC(=O)NCCCn1cccn1)c1ccc2c(c1)NC(=O)CO2` (stereo not given), the Percent Effect in [1] was -6.96%; in assay [2], 25.3%; in assay [3], -6.75%; in [4], -5.5%; with Trypanosoma cruzi, 10.1%; in [5], -3.42%. Moreover, the Percent Effect in assay [6] was 10.2%; in the assay filed under Homo sapiens, 15.4%; in assay [7] it was 8.37%; in [8], 29.1%; in [9] it was -10.1%.
Regarding `O=C(NC1(c2nnn(Cc3ccncc3)n2)CCCC1)c1ccccc1`, the Percent Effect in [1] was -6.65%; in [2] it was 2.67%; in [3], -7.02%; in assay [4] it was 6.6%; in the assay with Trypanosoma cruzi it was 1.85%; in assay [5], 0.521%. Besides, the Percent Effect in assay [6] is -25.6%; in the assay filed under Homo sapiens, -24.1%; in assay [7], 7.1%; in assay [8] it was 16.1%; in [9], -2.08%.
Consider `COc1cc(C(=O)N(Cc2ccco2)C2CC2)cc2c1OCCO2`, for which the Percent Effect in assay [1] is -0.29%; in assay [2] it was -2.63%; in [3], 8.94%; in [4] it was 6.17%; in the assay with Trypanosoma cruzi, -1.46%; in [5] it was -5.92%. The Percent Effect in [6] turned out to be 6.81%; in the assay filed under Homo sapiens it was 6.99%; in [7], 2.13%; in assay [8] it was 2.6%; in assay [9] it was 0.909%.
Take `Cc1noc(C)c1CN1C[C@@H]2COC[C@H](C(=O)N3CCCCO3)[C@@H]2C1`: the Percent Effect in [1] was -5.77%; in [2], 8%; in assay [3], 8.79%; in assay [4], -0.115%; in the assay on Trypanosoma cruzi, -5.12%; in assay [5], -1.17%. In addition, the Percent Effect is 7.31% in assay [6]; 3.63% in the assay listed under Homo sapiens; 6.38% in [7]; 8.97% in assay [8]; -0.163% in assay [9].
As for `CN(c1cccnn1)C1CCN(C(=O)c2ccc3c(c2)COC3)CC1`, the Percent Effect was -7.72% in assay [1]; -44.2% in assay [2]; 15.1% in assay [3]; 5.38% in assay [4]; 0.187% in the assay on Trypanosoma cruzi; 2.85% in [5]. The Percent Effect in [6] is 5.41%; in the assay listed under Homo sapiens, 9.98%; in assay [7], 6.8%; in assay [8] it was 12.2%; in assay [9], -5.25%.
As to `O=C(Nc1cc(F)ccc1OCC1CCCO1)N1CCCC1` (stereo not given), the Percent Effect in assay [1] was -0.769%; in assay [2], 2.6%; in assay [3], -5.42%; in assay [4], 10.4%; with Trypanosoma cruzi, 6.55%; in assay [5] it was 3.56%. In addition, the Percent Effect in [6] was -2.37%; in the assay filed under Homo sapiens it was -1.89%; in assay [7], 2.91%; in [8], 14.6%; in assay [9] it was -5.42%.
Regarding `Cc1cc(-c2cnc(N3CCCC(C)C3)nc2-c2cccnc2C)on1` (stereo not given), the Percent Effect in assay [1] was -7.33%; in assay [2], 1.35%; in [3], 6.26%; in assay [4] it was -5.16%; in the assay with Trypanosoma cruzi it was -5.93%; in assay [5], -5.34%. In addition, the Percent Effect in assay [6] was 8.74%; in the assay listed under Homo sapiens, 59.4%; in assay [7], -8.6%; in assay [8], -3.9%; in assay [9], -22.2%.
As for `CC(=O)N1CC(=O)N(c2cnn(C)c2)CC12CCN(Cc1ccsc1)C2` (stereo not given), the Percent Effect in assay [1] was -5.9%; in [2] it was 2.7%; in [3], -4.89%; in assay [4], 3.54%; in the assay on Trypanosoma cruzi, -6.05%; in assay [5], -1.25%. Besides, the Percent Effect is 18.3% in assay [6]; 13.5% in the assay filed under Homo sapiens; 3.96% in assay [7]; 3.66% in assay [8]; -3.49% in [9].

(Values after ChEMBL document CHEMBL3988442, “University of Dundee, Small-Polar-MMV Screening Library” (2021).)
